Measured values: PubChem BioAssay (NCI)
The panel holds about 83,000 compounds, 20% with a hit somewhere; the sample as a whole holds those more often.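 Plates (96-well) were seeded with cells, treated with compound at one concentration, and incubated for 48 hours before percent growth was determined.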 A number with no mark means an inactive call. Calls of active or inactive are those of the source. Rule for the calls: active = growth percent below 10; inactive = the rest.

What follows are molecules tested on OVCAR-5 ovarian (assay: NCI-60 one-dose screen, 48 h (100 = growth as untreated, 0 = no growth, -100 = all killed)). Details: 10 µM.
COc1ccc(CN2[C@H](C(=O)NCc3ccc(C(=O)NO)cc3)Cc3c([nH]c4ccccc34)[C@H]2C2CC2)cc1 showed a growth of 34.4%.
In the case of O=C(NO)c1ccc(CNC(=O)[C@H]2Cc3c([nH]c4ccccc34)[C@H](c3ccc(Cl)cc3)N2)cc1, the growth is reported as -6.43% (active).
For O=C(Cn1nc(-c2ccccc2)ccc1=O)NN1C(=O)c2ccccc2C1=O, the growth was 120%.
In the case of OCc1[nH]nc2cc(Nc3ncc4ccc(Br)c(OC5CCC(O)CC5)c4n3)ccc12 (stereo unspecified), the growth is reported as -17.9% (active).
For COc1cc2c3c(n(CCCNCCO)c(=O)c2cc1OC)-c1nc2c(cc1C3=O)OCO2, the growth was -3.64% (active).
For COc1ccc(CN2[C@H](C(=O)NCCCCCCC(=O)NO)Cc3c([nH]c4ccccc34)[C@H]2C2CC2)cc1, the growth was -21.2% (active).
COc1ccc(C2N(c3ccc(Br)cc3)N=C(C(C)=O)N2[C@H]2[C@H](OC(C)=O)O[C@H](COC(C)=O)[C@@H](OC(C)=O)[C@@H]2OC(C)=O)cc1 (stereo partly specified) showed a growth of 85.6%.
Molecule CN1C(=O)N(C)C2SC(N/N=C/c3cccs3)=NC21 (stereo unspecified) has a growth of 42.5%.
Cc1cc(C)nc(/N=C(\N)Nc2ccc(S(=O)(=O)Nc3nc(C)cc(C)n3)cc2)n1 gave a growth of 119%.
With O=C(Cc1ccc2c(c1)CN(C1CCC(=O)NC1=O)C2=O)NCCc1ccccc1 (stereo unspecified) the growth was 37.6%.
With CCNCCCn1c2c(c3cc(OC)c(OC)cc3c1=O)C(=O)c1cc3c(nc1-2)OCO3 the growth was -88.7% (active).
With O=C(CNc1nc(-c2ccccc2)cs1)Nc1ccc(Cl)cc1[N+](=O)[O-] the growth was -52.2% (active).
With Cc1ccc2nc(-c3ccc(-c4nnc(SCC(=O)Nc5ccc(Cl)cc5)o4)cc3)[nH]c2c1 the growth was 63.1%.
Work on Cc1ccc(C(=O)NNC(=O)CSc2nc3ccccc3c(=O)[nH]2)cc1 yielded a growth of 104%.
With CN(C)CCNC(=O)OCCCCOc1cc(O)c2c(=O)cc(-c3ccccc3)oc2c1 the growth was -4.32% (active).
In the case of CCCCSc1nc(Nc2ccc(/C(C)=N/NC(N)=S)cc2)c(C#N)c(-c2ccccc2)n1, the growth is reported as 60.4%.
For O=c1[nH]c2ccccc2cc1CSc1ccc(Nc2nccc(-c3ccc4c(c3)OCO4)n2)cc1, the growth was 98.3%.
For COc1cc2oc(-c3cccc(C(=O)Nc4ccc(Cl)cc4)c3)cc(=O)c2c(OCCNC(=O)CNC(=O)OC(C)(C)C)c1OC, the growth was 67.8%.
For Cc1ccc2nc(-c3ccc(-c4nnc(SCC(=O)Nc5ccc(Br)cc5)o4)cc3)[nH]c2c1, the growth was 92.4%.
In the case of COc1ccc(CN2[C@@H](C(=O)NCc3ccc(C(=O)NO)cc3)Cc3c([nH]c4ccccc34)[C@@H]2C)cc1, the growth is reported as 4.29% (active).
In the case of O=C(CNc1nc(-c2ccccc2)cs1)Nc1cccc(Cl)c1, the growth is reported as 40.9%.
NS(=O)(=O)c1ccc(NC(=O)CSc2ccc(-c3ccc(Cl)cc3)nn2)c(Br)c1 was tested, and the growth was 73.3%.
With Clc1ccc2c(N/N=C/c3c[nH]c4ccc(Br)cc34)ccnc2c1 the growth was -66.5% (active).
In the case of Cc1ccc(-c2ccc(SCC(=O)Nc3ccc(S(N)(=O)=O)cc3Br)nn2)cc1, the growth is reported as 42%.
CC(=O)Nc1ccc(-c2cn(-c3cccc(C(=O)Nc4cccc(OC(F)(F)F)c4)c3)nn2)cn1 was tested, and the growth was 108%.
CCOC(=O)N/C(=C1/OCCN1C)[P+](c1ccccc1)(c1ccccc1)c1ccccc1 gave a growth of 85.1%.
With O=C(NO)c1ccc(CNc2nc(-c3ccccc3)c3ccccc3n2)cc1 the growth was -22.4% (active).
Cc1cc(C)nc(NS(=O)(=O)c2ccc(N/C(N)=N/c3nccc(-c4cccs4)n3)cc2)n1 was tested, and the growth was 107%.
Work on COc1cnc2c(c1)C(=O)c1c-2n(CCCNCCO)c(=O)c2cc(OC)c(OC)cc12 yielded a growth of 24%.

The molecules below were run on OVCAR-4 ovarian in the same assay as above. Details: 10 µM.
With Cc1ccc(C(=O)N/C(=C2/OCCN2C)[P+](c2ccccc2)(c2ccccc2)c2ccccc2)cc1 the growth was 69.8%.
CN(C)c1ccc(/C=C/c2nc3ccccc3c(=O)n2CC(=O)Nc2ccc(Cl)cc2)cc1 was tested, and the growth was 7.27% (active).
In the case of Cc1ccc(CNC(=O)Cc2ccc3c(c2)CN(C2CCC(=O)NC2=O)C3=O)cc1 (stereo unspecified), the growth is reported as 0.757% (active).
Cc1ccn2c(C(=O)c3ccccc3)cc(-c3cc(-c4ccc(N(C)C)cc4)c(C#N)c(N)n3)c2c1 was tested, and the growth was 45.5%.
With CCOP(=O)(OCC)O[C@H]1CCC(=O)[C@@H]2[C@H]1[C@H]1C[C@@H]3[C@@]4(C)CCCC(C)(C(=O)OC)[C@@H]4CC[C@@]23C=C1C(C)C (stereo partly specified) the growth was 49.5%.
Molecule C#CCNC(=O)CCC(=O)OC[C@]12CC[C@@H](C(=C)C)[C@@H]1C1CC[C@@H]3[C@@]4(C)CCCNC(C)(C)[C@@H]4CC[C@@]3(C)[C@]1(C)CC2 (stereo partly specified) has a growth of 30.3%.
With C/C(=N\N=C\c1ccc(N(C)C)cc1)c1ccc2c(c1)Nc1ccccc1S2 the growth was 17.4%.
O=C(Nc1ccc(Cl)c([N+](=O)[O-])c1)Nc1ccc(Cl)c([N+](=O)[O-])c1 gave a growth of 23.2%.
For COc1ccc(CN2[C@H](C(=O)NCc3ccc(C(=O)NO)cc3)Cc3c([nH]c4ccccc34)[C@H]2C2CC2)cc1, the growth was 51.8%.
For O=C(NO)c1ccc(CNC(=O)[C@H]2Cc3c([nH]c4ccccc34)[C@H](c3ccc(Cl)cc3)N2)cc1, the growth was 39.7%.
With O=C(Cn1nc(-c2ccccc2)ccc1=O)NN1C(=O)c2ccccc2C1=O the growth was 94.7%.
OCc1[nH]nc2cc(Nc3ncc4ccc(Br)c(OC5CCC(O)CC5)c4n3)ccc12 (stereo unspecified) was tested, and the growth was 4.77% (active).
With COc1cc2c3c(n(CCCNCCO)c(=O)c2cc1OC)-c1nc2c(cc1C3=O)OCO2 the growth was 26.1%.
For COc1ccc(CN2[C@H](C(=O)NCCCCCCC(=O)NO)Cc3c([nH]c4ccccc34)[C@H]2C2CC2)cc1, the growth was 40.6%.
COc1ccc(C2N(c3ccc(Br)cc3)N=C(C(C)=O)N2[C@H]2[C@H](OC(C)=O)O[C@H](COC(C)=O)[C@@H](OC(C)=O)[C@@H]2OC(C)=O)cc1 (stereo partly specified) gave a growth of 71.6%.
For CN1C(=O)N(C)C2SC(N/N=C/c3cccs3)=NC21 (stereo unspecified), the growth was 57.9%.
For Cc1cc(C)nc(/N=C(\N)Nc2ccc(S(=O)(=O)Nc3nc(C)cc(C)n3)cc2)n1, the growth was 111%.
With O=C(Cc1ccc2c(c1)CN(C1CCC(=O)NC1=O)C2=O)NCCc1ccccc1 (stereo unspecified) the growth was 10.6%.
CCNCCCn1c2c(c3cc(OC)c(OC)cc3c1=O)C(=O)c1cc3c(nc1-2)OCO3 gave a growth of 57.9%.
In the case of O=C(CNc1nc(-c2ccccc2)cs1)Nc1ccc(Cl)cc1[N+](=O)[O-], the growth is reported as 15.5%.
Cc1ccc2nc(-c3ccc(-c4nnc(SCC(=O)Nc5ccc(Cl)cc5)o4)cc3)[nH]c2c1 was tested, and the growth was 4.47% (active).
Cc1ccc(C(=O)NNC(=O)CSc2nc3ccccc3c(=O)[nH]2)cc1 gave a growth of 104%.
For CN(C)CCNC(=O)OCCCCOc1cc(O)c2c(=O)cc(-c3ccccc3)oc2c1, the growth was -16.2% (active).
For CCCCSc1nc(Nc2ccc(/C(C)=N/NC(N)=S)cc2)c(C#N)c(-c2ccccc2)n1, the growth was 5.32% (active).
O=c1[nH]c2ccccc2cc1CSc1ccc(Nc2nccc(-c3ccc4c(c3)OCO4)n2)cc1 showed a growth of 27%.
COc1cc2oc(-c3cccc(C(=O)Nc4ccc(Cl)cc4)c3)cc(=O)c2c(OCCNC(=O)CNC(=O)OC(C)(C)C)c1OC showed a growth of 65.8%.
Cc1ccc2nc(-c3ccc(-c4nnc(SCC(=O)Nc5ccc(Br)cc5)o4)cc3)[nH]c2c1 gave a growth of 76.8%.
For COc1ccc(CN2[C@@H](C(=O)NCc3ccc(C(=O)NO)cc3)Cc3c([nH]c4ccccc34)[C@@H]2C)cc1, the growth was 40.1%.
With O=C(CNc1nc(-c2ccccc2)cs1)Nc1cccc(Cl)c1 the growth was 32.5%.
Molecule NS(=O)(=O)c1ccc(NC(=O)CSc2ccc(-c3ccc(Cl)cc3)nn2)c(Br)c1 has a growth of 29.8%.
For Clc1ccc2c(N/N=C/c3c[nH]c4ccc(Br)cc34)ccnc2c1, the growth was -78.6% (active).
For Cc1ccc(-c2ccc(SCC(=O)Nc3ccc(S(N)(=O)=O)cc3Br)nn2)cc1, the growth was 19.5%.
Work on CC(=O)Nc1ccc(-c2cn(-c3cccc(C(=O)Nc4cccc(OC(F)(F)F)c4)c3)nn2)cn1 yielded a growth of 102%.
CCOC(=O)N/C(=C1/OCCN1C)[P+](c1ccccc1)(c1ccccc1)c1ccccc1 showed a growth of 65.4%.
O=C(NO)c1ccc(CNc2nc(-c3ccccc3)c3ccccc3n2)cc1 gave a growth of 32.9%.
Cc1cc(C)nc(NS(=O)(=O)c2ccc(N/C(N)=N/c3nccc(-c4cccs4)n3)cc2)n1 showed a growth of 93.6%.
COc1cnc2c(c1)C(=O)c1c-2n(CCCNCCO)c(=O)c2cc(OC)c(OC)cc12 gave a growth of 47.8%.
